# Measurements published in PubChem BioAssay (Tox21).
# “And” between values parts separate entries of the source, which are not always exact repeats. Equal entries are not always repeated. Records with an inconclusive call do not appear. Unmarked numbers belong to inactive results. The call rests on the fitted dose curve; in most records, active means well fitted activation curve with a large enough effect in the repeat runs; inconclusive means weak or mixed curves; inactive means no such curve, though single readings can be large or run the other way.
# Biological target: Nuclear receptor subfamily 1 group I member 2 (Rattus norvegicus) (UniProt Q9R1A7)
# Sequence (Q9R1A7 whole entry, looked up): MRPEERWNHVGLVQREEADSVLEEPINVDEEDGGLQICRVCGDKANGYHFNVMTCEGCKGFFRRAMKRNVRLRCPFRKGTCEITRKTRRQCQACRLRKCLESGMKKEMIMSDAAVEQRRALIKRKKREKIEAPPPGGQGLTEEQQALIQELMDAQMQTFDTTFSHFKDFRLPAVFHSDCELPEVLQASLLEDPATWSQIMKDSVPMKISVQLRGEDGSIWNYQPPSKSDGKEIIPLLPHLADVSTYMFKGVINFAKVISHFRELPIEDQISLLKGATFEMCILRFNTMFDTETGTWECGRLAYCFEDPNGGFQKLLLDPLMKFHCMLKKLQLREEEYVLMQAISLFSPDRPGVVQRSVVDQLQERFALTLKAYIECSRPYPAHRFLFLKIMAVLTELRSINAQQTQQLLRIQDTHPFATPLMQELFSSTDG
# Test: Rat pregnane X receptor (rPXR) activation by small molecules, qHTS assay (AID 1346983); further: nearly all actives have a fitted effect of over 20% in size
# Conditions: rPXR luciferase reporter cells, One-Glo luminescence, 24 h; stronger effect = higher value
# Text: National Center for Advancing Translational Sciences [NCATS] NIH Chemical Genomics Center [NCGC] U.S. Environmental Protection Agency [EPA] National Institutes of Environmental Health Sciences [NIEHS] National Toxicology Program [NTP] Assay overview: The Pregnane X receptor (PXR), a ligand activated nuclear receptor plays a critical role in the regulation of genes involved in drug metabolism and transporters. PXR binds xenobiotics and when compounds interact with PXR produces enhanced expression of CYP3A genes. In humans PXR activation and CYP3A4 induction can be problematic due to their interactions with co-medicated drugs and decrease their efficacy or increase their own metabolism. However, there are known species-specific differences with regard to PXR activation that should be taken into account when animal PXR data are extrapolated to humans. A cell based rat PXR (rPXR) assay (developed by Puracyp, Inc., CA) was used to assess the activation of rPXR.
# Assay Protocol Summary: rPXR cells were dispensed at 2,000 per well in 5uL of assay medium into white, solid-bottom 1536-well plates using a Multidrop Combi dispenser (Thermo Scientific). The assay plates were incubated at 37 C for 5hr before transferring 23 nL of test compounds dissolved in DMSO and positive control via Pintool station (Wako). The assay plates were incubated at 37 C for 24 hr. Then 5ul One-Glo assay reagent (Promega) was added to each plate by a Flying Reagent Dispenser (FRD, Aurora Discovery) and following 30 min incubation at room temperature, luciferase activity was quantified on a ViewLux plate reader (Perkin Elmer).
# On the % scale 0 is the no-effect control and ±100 the full control effect.
row,SMILES,max activation
1,CCc1cccc(CC)c1NC(=O)CN(CC(=O)O)CC(=O)O,-4.1%
2,COc1ccc2cc1Oc1ccc(cc1)C[C@H]1c3c(cc4c(c3Oc3cc5c(cc3OC)CCN(C)[C@@H]5C2)OCO4)CCN1C,-17.4%
3,CCCCCCCC/C=C\CCCCCCCCN,-1.07%
4,CCCCCCCCCCCCOCCOCCOCCOCCOCCOCCOCCOCCOCCO,-18.4%
5,CCCCCCCCCCCCCCCC[N+](C)(C)CC,-22.3%
6,CCCCCCCCCCCCCC[N+](C)(C)Cc1ccccc1,-5.38%
7,Cc1cc(-n2nc3ccc(Cl)cc3n2)c(O)c(C(C)(C)C)c1,-2.8%
8,CC(C(=O)O)c1ccc2c(c1)[nH]c1ccc(Cl)cc12 (stereo not given),-1.86%
9,COC1=C(OC)C(=O)C(CCCCCCCCCCO)=C(C)C1=O,4.16%
10,O=C(O)c1cc(-c2ccc(F)cc2F)ccc1O,-2%
11,Nc1nc(N)nc(-c2cc(Cl)ccc2Cl)n1,-2.66%
12,CN1CCCCC1CCN1c2ccccc2Sc2ccc(S(C)=O)cc21 (stereo not given),-2.96% and -0.765%
13,CC(C)NC[C@@H](O)COc1ccc(CC(N)=O)cc1,-0.64%
14,Cc1nc(-c2ccc(Cl)cc2)oc1COC(C)(C)C(=O)O,-7.31%
15,O[C@@H]([C@H](O)[C@H](O)CBr)[C@H](O)CBr,-0.988%
16,C#C[C@]1(OC(C)=O)CC[C@H]2[C@@H]3CCC4=C[C@@H](OC(C)=O)CC[C@@H]4[C@H]3CC[C@@]21C,3.89%
17,CN1CCC[C@@H]1CCO[C@](C)(c1ccccc1)c1ccc(Cl)cc1,6.7%
18,COc1c(C)c2c(c(O)c1C/C=C(\C)CCC(=O)OCCN1CCOCC1)C(=O)OC2,-3.72%
19,CCCCCCCCCCC[C@@H](C[C@@H]1OC(=O)[C@H]1CCCCCC)OC(=O)[C@H](CC(C)C)NC=O,-3.72%
20,C#CC1(O)CC[C@H]2[C@@H]3CCC4=CCCC[C@@H]4[C@H]3CC[C@@]21C (stereo not given in full),-0.183%

row,SMILES,max activation
1,Cc1cc(C(C#N)c2ccc(Cl)cc2)c(Cl)cc1NC(=O)c1cc(I)cc(I)c1O (stereo not given),-15.9%
2,CC(C)Cn1cnc2c(N)nc3ccccc3c21,2.02%
3,NC[C@H]1O[C@H](O[C@H]2[C@H](O[C@@H]3O[C@H](CO)[C@@H](O)[C@H]3O)C(O)[C@H](N)C[C@@H]2N)[C@H](N)[C@@H](O)[C@@H]1O (stereo not given in full),3.62%
4,CCOc1ccc2ccccc2c1C(=O)N[C@@H]1C(=O)N2[C@@H]1SC(C)(C)[C@@H]2C(=O)O,-0.231%
5,CCCCC(CC)CN1CN(CC(CC)CCCC)CC(C)(N)C1 (stereo not given),-2.15%
6,O=C1CCc2ccc(OCCCCN3CCN(c4cccc(Cl)c4Cl)CC3)cc2N1,-4.05%
7,CC1(C)[C@@H](O)CC[C@]2(C)[C@H]3C(=O)C=C4[C@@H]5C[C@@](C)(C(=O)O)CC[C@]5(C)CC[C@@]4(C)[C@]3(C)CC[C@@H]12,1.62%
8,CC(CCc1ccccc1)NCC(O)c1ccc(O)c(C(N)=O)c1 (stereo not given),-0.392%
9,CC[N+](CC)(CC)CCOc1ccc(/C=C/c2ccccc2)cc1,-2.42%
10,Nc1ccc(C(=O)O)c(O)c1,-0.56%
11,C[C@@H](O)[C@H](N)C(=O)O,-1.79%
12,CC(N=C(NC#N)Nc1ccncc1)C(C)(C)C (stereo not given),-8.82%
13,Cc1cc(C)c(/C=C2\C(=O)Nc3ccccc32)[nH]1,-0.232%
14,CCCCCCCCCCCCCC[N+](C)(C)C,-17%
15,CN(C)C(=O)COC(=O)Cc1ccc(OC(=O)c2ccc(N=C(N)N)cc2)cc1,-2.55%
16,COc1cccc2c1C(=O)c1c(O)c3c(c(O)c1C2=O)C[C@@](O)(C(C)=O)C[C@@H]3O[C@H]1C[C@H](N)[C@H](O)[C@H](C)O1,-7.89%
17,O=C(O)c1cc(=O)c2ccccc2o1,-0.583%
18,Cc1c(F)c(N2CCNC(C)C2)cc2c1c(=O)c(C(=O)O)cn2C1CC1 (stereo not given),-0.343%
19,Cc1cc(C(C)(C)C)cc(C)c1CC1=NCCN1,-6.02%
20,CCCCC/C=C\C/C=C\CCCCCCCC(=O)O,-4.54%
